Shown is part of a subset that was picked to be rich in hits.
Shiga toxin inh = A qHTS for Small Molecule Inhibitors of Shiga Toxin; Vero cells, Shiga toxin protein synthesis inhibition reporter; inhibition, % at 38.7 µM; 290,000 tested, 9.2% active; AID 2315, 2010; in the data active = inhibition mostly above about 28%, no sharp cut-off; inactive = mostly below about 43%; also: 0% is about no effect
AMA1-RON2 inh = qHTS for Inhibitors of AMA1-RON; Towards Development of Antimalarial Drug Lead: Primary Screen; 360,000 tested, 0.2% active; AlphaScreen AMA1-biotinylated RON2 peptide binding; Potency, µM (top dose mostly 58.2 µM), for inactives: top-dose activity change, negative = inhibition, hits mostly inhibitors;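 also: potency is read from the fitted curve at half-maximal effect; 0% = vehicle wells and -100% = peptide control; nearly all actives have a fitted effect of over 45% in size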
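AMA1 (3D7) with his tag at 25 nM final met compounds first, then biotinylated RON2 peptide at 25 nM; detection used donor plus acceptor beads, 10 µg/mL apiece, read by AlphaScreen after 30 min at room temperature.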
AmpC detergent = qHTS Inhibitors of AmpC Beta-Lactamase (assay with detergent); P00811; AmpC hydrolysis of nitrocefin, absorbance 480 nm, 0.01% Triton; Potency, µM (titrated, usually from 114 µM), for the others: at the highest dose activity change, negative = inhibition, hits mostly inhibitors; 370,000 tested, 0.041% active; AID 485294, 2010;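 also: potency is read from the fitted curve at half-maximal effect; 0% = no-compound wells and -100% = no-enzyme wells; nearly all actives have a fitted effect of over 25% in size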
Target sequence (P00811 whole entry, looked up): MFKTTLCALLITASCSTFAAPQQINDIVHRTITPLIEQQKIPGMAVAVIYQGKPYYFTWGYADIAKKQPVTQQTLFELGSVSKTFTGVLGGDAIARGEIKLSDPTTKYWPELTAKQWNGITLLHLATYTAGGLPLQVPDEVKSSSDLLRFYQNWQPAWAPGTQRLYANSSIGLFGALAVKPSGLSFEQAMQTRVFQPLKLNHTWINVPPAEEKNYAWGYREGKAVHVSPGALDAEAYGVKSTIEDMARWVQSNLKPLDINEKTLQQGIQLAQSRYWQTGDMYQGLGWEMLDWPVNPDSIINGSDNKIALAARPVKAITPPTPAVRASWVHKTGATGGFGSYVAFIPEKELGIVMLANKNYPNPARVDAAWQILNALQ
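AmpC (5.3 nM in the dispensed reagent) in 20 mM phosphate pH 7.0 with 0.01% (detergent screen) or 0.0001% Triton X-100 was preincubated with compounds for 15 min at room temperature. Nitrocefin was then added from an 800 uM solution, and hydrolysis was followed at 480 nm.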
CHX counter = Cycloheximide Counterscreen for Small Molecule Inhibitors of Shiga Toxin | cell reporter, cycloheximide protein synthesis inhibition counterscreen | max response, % | 300,000 tested, 12% active | AID 2314, 2010; in the data active = max response mostly above about 13%, no sharp cut-off; inactive = mostly below about 14%; also: read at 38.3 µM for the half of the compounds with a filed dose; 0% is about no effect
SARS PLpro yeast = qHTS of Yeast-based Assay for SARS-CoV PLP; S. cerevisiae expressing SARS-CoV PLpro, growth rescue; Potency, µM (top dose mostly 32.9 µM), for inactives: at the top dose activity, positive = growth rescue, most hits filed as activators; 330,000 tested, 0.19% active; AID 485353, 2010; calls by dose curve; also: potency is read from the fitted curve at half-maximal effect; 0% is about no effect; nearly all actives have a fitted effect of over 55% in size
AmpC inh no detg = qHTS Inhibitors of AmpC Beta-Lactamase (assay without detergent) | 330,000 tested, 0.52% active | AmpC nitrocefin hydrolysis, absorbance 480 nm, 0.0001% Triton | Potency, µM (series often up to 57.1 µM), for the others: at the highest dose activity change, negative = inhibition, most hits filed as inhibitors;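 also: potency is read from the fitted curve at half-maximal effect; plate controls were no compound for no effect and no enzyme for full effect; nearly all actives have a fitted effect of over 20% in size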
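20 mM phosphate pH 7.0 + 0.01% (detergent screen) or 0.0001% Triton X-100; 5.3 nM AmpC reagent; cpd preinc 15 min RT; nitrocefin (800 uM stock) to start; A480 q20 s × 4 min; Activity was normalised to no-enzyme and no-compound control wells.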
Numbers without * were called inactive; ? = inconclusive; . = no result shown; [ ] = remark or other dose. Unless noted, calls follow the shape of the dose curve; as a rule, active = well fitted curve in the direction sought with a large enough effect; inconclusive = small, poorly fitted or top-dose-only effect, or another doubt; inactive = no such curve, though single readings can be large; an effect the other way counts as inactive or inconclusive.

SMILES	Shiga toxin inh	AMA1-RON2 inh	AmpC detergent	CHX counter	SARS PLpro yeast	AmpC inh no detg
CC(=O)c1ccc(S(=O)(=O)N2CCN(C(=O)CSc3ccc(F)cc3)CC2)cc1	-6	5%	?	10	1%	9%
Cc1cccc(CC(C)NC(=O)c2oc3c(F)cccc3c2C)n1 (centres undefined)	29*	4%	-8%	15*	1%	60%
Cc1ccc(-n2c(C)nn(CCOc3ccccc3)c2=O)cc1	67*	-5%	-11%	35*	2%	-2%[2.29 µM]
O=C(CSc1nc2ccccc2o1)Nc1ccc(N2CCOCC2)c(Cl)c1	81*	4%	-8%	53*	-14%	-26%
O=C(COC(=O)CN1C(=O)C2CCCCC2C1=O)Nc1c(Cl)cccc1Cl (centres undefined)	.	-6%	-5%	.	3%	-14%
Cc1cc(C(=O)COC(=O)Cn2c(C(F)(F)F)nc3ccccc32)c(C)n1Cc1ccco1	-7	-11%	-5%	-2	-3%	1%
CCCS(=O)(=O)N1CCC(n2c(C)nc3cccnc32)CC1	.	.	0%	.	.	.
Cc1cc(OCc2nc(-c3cccs3)no2)cc(C)c1Cl	42*	57%	?	37*	-17%	-12%
CC(=O)NN1C(=O)c2ccc(Oc3cccc([N+](=O)[O-])c3)cc2C1=O	-17	-4%	-3%	-3	8%	-15%
Cn1c(O)c(C2=c3ccccc3=NC2=O)sc1=Nc1ccc(Cl)cc1	7	-10%	-3%	7.0*	5%	-56%
COc1ccccc1NC(=S)N/N=C/c1ccc(O)cc1	40*	32%	?	69*	1%	-35%
O=C(/C=C/c1ccccc1)Nc1cccnc1Oc1ccccc1F	76*	20%	1%	62*	-3%	9%
N#CC(C#N)=Cc1c(N2CCN(c3ccccc3)CC2)nc2ccccn2c1=O	82*	-18%	-13%	33*	-3%	-21%
c1ccc(-c2cn(CC3CCCCC3)nn2)cc1	45*	7%	-10%	37*	-10%	-20%
CCOC(=O)C1=C(O)C(=O)N(Cc2cccnc2)C1c1ccc(C)cc1 (centres undefined)	-4	-3%	-12%	-2	1%	-17%
O=C(N/N=C/c1ccc(Cl)c([N+](=O)[O-])c1)c1ccc2nc[nH]c2c1	-3	-15%	-7%	-7	-3%	-42%
Cc1ccc(SCc2cn3ccccc3n2)cc1	66*	-26%	2%	32*	3%	-20%
COc1cc(/C=N/N(C)S(=O)(=O)c2ccc(C)cc2)cc([N+](=O)[O-])c1O	-2	-10%	?	-1	-2%	-42%
Cc1ccc(NC(=O)c2sccc2C)cc1S(=O)(=O)N(C)C	46	5%	-6%	28*	-17%	-23%
O=S(=O)(Cc1ccccc1)N1CCc2ccccc21	34*	.	4%	13*	-5%	-16%
N#Cc1ccc(CSc2nnc(NC(=O)c3ccc4ncsc4c3)s2)cc1	21	9%	0%	10	0%	-27%
O=[N+]([O-])c1cc(C(F)(F)F)ccc1NC1CCN(Cc2ccccc2)CC1	-6	13µM*	0%	1	-4%	10%
CCOC(=O)c1ccc(NC(=O)C2CC2)cc1	72*	2%	?	22*	-3%	-21%
CCc1ccc(N2CSC3=C(C#N)C(c4cccs4)CC(=O)N3C2)cc1 (centres undefined)	35	54%	?	15*	0%	-50%
Cc1cc(NCCN2CCOCC2)n2nc(C)c(-c3ccccc3)c2n1	23	3%	0%	-2	-2%	65%
CCOC(=O)c1cccc(NC(=O)Cc2ccc(NC(=O)N3CCCCc4ccccc43)cc2)c1	.	.	10%	.	.	.
Cc1cc(C)c2oc(=O)cc(CN3CCOCC3)c2c1	3	-9%	-3%	-2	-12%	-14%
Cc1cc(C(=O)Nc2ccc(C#N)cc2)on1	5	-6%	-7%	8	-3%	-9%
O=C(CCc1ccccc1)Nc1ccccc1[N+](=O)[O-]	54*	-2%	4%	26*	24%	-21%
CC(=O)Nc1ccc(S(=O)(=O)Nc2ccc(Cc3ccncc3)cc2)cc1	4	14%	?	-2	1%	-13%

Assay outcomes: PubChem BioAssay, National Center for Advancing Translational Sciences (NCATS)
